Compounds with a hit are over-represented: about 2.1% of the library has one in this group of screens.
aSyn yeast inh = rescues yeast growth from alpha-synuclein toxicity; Yeast expressing alpha-synuclein, growth rescue, BacTiter-Glo, 24 h; Potency, µM (top dose mostly 46.1 µM), most hits filed as activators; hit rate 0.14% among 370,000; AID 652106; note: nearly all actives have a fitted effect of over 65% in size
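Readout is rescue of growth in alpha-synuclein-expressing yeast, so inhibitors of toxicity appear as activators. Growth after 24 hr at 30 deg C in galactose medium is quantified by luminescence.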
PTAP TSG101 blk = blocks PTAP/TSG101 interaction to inhibit HIV-1 budding. 340,000 tested, under 10 active. Q99816. Potency, µM (doses to about 115 µM), usual class: inhibitors. Fluorescence polarization, FITC-PTAP peptide / Tsg101 binding; active = well fitted inhibition curve with a large enough effect in the main read-out, with a control signal flat, not every such curve was filed as active; inconclusive = small, poorly fitted or top-dose-only effect, or effect the other way, or a change in a side signal; inactive = no such curve, though single readings can be large or run the other way
Target sequence (Q99816 whole entry, looked up): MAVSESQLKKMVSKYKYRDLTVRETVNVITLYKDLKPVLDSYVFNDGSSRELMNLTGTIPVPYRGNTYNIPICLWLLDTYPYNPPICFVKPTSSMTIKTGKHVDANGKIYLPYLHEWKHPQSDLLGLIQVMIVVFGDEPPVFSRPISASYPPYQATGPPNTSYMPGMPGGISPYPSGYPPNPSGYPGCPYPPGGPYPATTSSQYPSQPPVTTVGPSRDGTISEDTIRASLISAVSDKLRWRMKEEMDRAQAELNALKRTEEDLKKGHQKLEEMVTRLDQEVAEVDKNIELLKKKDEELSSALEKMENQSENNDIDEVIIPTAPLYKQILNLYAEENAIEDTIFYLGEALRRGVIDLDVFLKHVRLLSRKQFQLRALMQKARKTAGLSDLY
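Steps: Tsg101 binding domain dispensed (10 uM final), compounds pinned in DMSO, FITC-labeled PTAP-motif peptide added (50 nM final); after 20 min binding at room temperature, polarization measured.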
Abeta rescue = restores growth of yeast expressing A-beta42 peptide; yeast expressing A-beta42, growth rescue, OD600, 48 h; response scale: 0% DMSO, 100% iron-clioquinol control; Potency, µM (series often up to 46.1 µM), most hits filed as activators; hit rate 0.063% among 410,000; AID 1347071; note: nearly all actives have a fitted effect of over 55% in size
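Growth rescue measured by 600 nm absorbance after 48 h yeast culture at 30 C with compound. Values normalized between DMSO and an equimolar ferric chloride plus clioquinol control.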
FUS yeast rescue = rescues growth of FUS-expressing yeast | S. cerevisiae FUS-expressing, growth rescue, OD600, 24 h | Potency, µM (highest dose often 76.6 µM), actives largely listed as activators | hit rate 0.24% among 390,000 | AID 1347120; note: nearly all actives have a fitted effect of over 55% in size
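Yeast expressing FUS under galactose induction, OD 0.005 in 2% galactose medium; compounds in a dilution series, 24 h at 30C. Growth rescue by absorbance at 600 nm; CP55940 positive control, DMSO negative.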
TDP-43 yeast inh = TDP-43 toxicity inhibition in yeast | TDP-43 expressing yeast growth rescue, BacTiter-Glo, 24 h | hit rate 1.8% among 410,000 | Potency, µM (series often up to 46.1 µM), usual class: activators | AID 652104; note: nearly all actives have a fitted effect of over 50% in size
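Yeast expressing TDP-43 (pregrown in raffinose, seeded at OD600=0.02 in galactose medium) exposed to compounds 24 hr at 30 deg C. Growth read by BacTiter-Glo luminescence; rescue of toxicity appears as increased signal.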
A number is an active result; n = inactive; u = inconclusive; x = no result shown; [ ] = remark or other dose. Unless noted, calls come from the whole dose curve; as a rule, active = well fitted curve in the direction sought with a large enough effect; inconclusive = small, poorly fitted or top-dose-only effect, or another doubt; inactive = no such curve, though single readings can be large; an effect the other way counts as inactive or inconclusive.

SMILES | aSyn yeast inh | PTAP TSG101 blk | Abeta rescue | FUS yeast rescue | TDP-43 yeast inh
COC(=O)c1cc(C(=O)c2cccc(Cl)c2Cl)cn1C | n | n | n | n | 18µM
O=C(COc1ccccc1)Nc1ccc2nc(SCC(=O)N3CCCC3)sc2c1 | x | x | n | n | 32µM
COc1ccc(/C=C/S(=O)(=O)NCC(C)C)c(CNC(=O)OC(C)(C)C)c1 | x | x | x | n | x
CCn1c(=O)cc(SCC(=O)NCCc2cccc(C)c2)c2ccccc21 | x | x | n | n | n
COc1ccc(C)cc1NC(=O)c1c(C)oc2ncn(CC(C)C)c(=O)c12 | x | x | n | u | 16µM
CNc1ccccc1C(C)(C)c1cc(-c2cccc([N+](=O)[O-])c2)no1 | n | n | 11µM | n | n
C=CCNC(=O)/C(C#N)=C/c1ccccc1Cl | n | n | u | n | n
O=C(CN1C(=O)COc2ccc(S(=O)(=O)NC3CCCC3)cc21)Nc1ccc(Cl)cc1 | x | x | n | n | n
CC(C)(C)c1ccc(S(=O)(=O)N2CCC(C(=O)NCC3COCCO3)CC2)cc1 (centres undefined) | x | x | x | n | x
Cc1ccc(-c2nc3ccc(Br)cn3c2Cc2cccc(Cl)c2)cc1 | n | x | n | n | 28µM
CC(=O)n1cc([C@H]2C=C(C(=O)NCc3ccccc3)O[C@@H](OCc3ccc(CO)cc3)C2)c2ccccc21 | n | n | n | 25.1µM | n
Cc1cc(=O)[nH]c(N/N=C/c2ccccc2Cl)n1 | n | n | n | n | n
C[C@@H](NC(=O)c1[nH]cnc1C(=O)Nc1ccccc1)c1ccccc1 | n | n | n | n | 22µM
Cc1ccc(-c2csc(NC(=O)CSC3=NCCS3)n2)cc1 | x | n | n | n | 7.1µM
Clc1ccccc1-c1nn2c(-c3ccccn3)nnc2s1 | n | n | n | n | 13µM
COc1ccc2sc(N(Cc3cccnc3)C(=O)CCc3ccccc3)nc2c1 | x | x | n | u | n
O=C(ON=C1CCN(S(=O)(=O)c2ccccc2)CC1)c1ccccc1 | n | n | n | n | 20µM
CN(c1ccccc1C(=O)Nc1cccc([N+](=O)[O-])c1)S(C)(=O)=O | n | n | n | n | n
Brc1ccc(-c2nc(-c3ccncc3)no2)cc1 | n | n | n | n | n
CCOc1ccc(-n2c(C)nc3cc(C(=O)NC4CCCC4)ccc32)cc1 | x | x | n | n | n
Cc1cc(=O)[nH]c(N/N=C/c2cc(C)n(-c3ccccc3)c2C)n1 | n | n | n | 32µM | n
CCOC(=O)CNC(=O)CSc1nnc(-c2ccccc2)n1CC | x | x | x | n | x
CCOc1ccc(-n2c(SCC(=O)c3ccccc3Cl)nnc2-c2ccncc2)cc1 | x | x | x | 18µM | x
O=C(Nc1ccccc1Cl)O[C@@H]1CC[C@@]23CCCN2C(=O)CCC[C@H]3C1 | x | x | x | n | x
CCCc1cc(C(=O)Nc2ccc(C(=O)c3ccccc3)cc2)n(C)n1 | n | n | n | n | 25µM
SMILES | aSyn yeast inh | PTAP TSG101 blk | Abeta rescue | FUS yeast rescue | TDP-43 yeast inh
Cc1ccc(S(=O)(=O)Nc2cccnc2Oc2ccc(Cl)cc2)cc1 | n | n | n | n | 20µM
CCCNC(=O)C1(C)CCN(C(=O)c2ccc3snnc3c2)C1 (centres undefined) | n | x | n | n | n
CCc1nc(Nc2ccccc2)c2oc3ccccc3c2n1 | x | n | n | n | 11µM
COc1ccccc1OCC(=O)/C=C1/N(C)c2ccccc2C1(C)C | n | n | n | n | 14µM
COc1ccccc1[C@H]1C(c2ccc(F)cc2)=NN(c2ccccc2)[C@@H]1CO | n | n | n | n | 28µM
CC(=O)c1ccc(C(=O)N(CCCN(C)C)c2nc3c(C)c(C)ccc3s2)cc1 | x | x | n | n | n
O=C(c1oc(=O)c2ccccc2c1-c1ccccc1)N1CCOCC1 | n | n | n | n | n
OCCN(CCO)c1nc2ccccc2[nH]1 | n | n | n | n | n

Screening data (PubChem)
